The source of these data is PubChem BioAssay AID1688 (National Center for Advancing Translational Sciences (NCATS), 2009).

Structures are written as SMILES. About 2,400 (1.1%) of roughly 220,000 compounds were called active. Not shown: some 7% with an inconclusive outcome. This excerpt belongs to a sample that is enriched for actives. Values without a mark were called inactive. Calls come from the whole dose curve; as a rule, active = well fitted inhibition curve with a large enough effect; inconclusive = small, poorly fitted or top-dose-only effect, or effect the other way; inactive = no such curve, though single readings can be large or run the other way.
% is set by controls: 0 for no effect and ±100 for the full control effect; potency is the fitted concentration of half-maximal effect.

The assay can be described thus: qHTS Multiplex Assay to Identify Dual Action Probes in a Cell Model of Huntington: Aggregate Formation (GFP). Note: nearly all actives have a fitted effect of over 60% in size. The settings on record: PC12 HttQ103-GFP aggregates, Acumen cytometry, 40 h; series mostly up to 9.22 µM; activity change, negative = inhibition: at the top concentration. In short, it runs like this:
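Compounds (qHTS titration) were added to PC12 cells expressing an ecdysone-driven HTT exon 1 Q103–GFP fusion after induction with 100 nM tebufenozide. Aggregate formation was measured as GFP objects in cell lysates.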
For orientation: qHTS replaces the single test concentration by a dilution series.
Turning to `COC(=O)/C=C(\Oc1ccccc1)C1(O)CCCCC1`, the “activity change, negative = inhibition” value was 13.9%.

For the compound `C/C(=N\NC(=O)CNC(=O)C(c1ccccc1)c1ccccc1)c1ccc(C)cc1`, the Potency is 12.6 µM (active).

Regarding `CCc1cc2c(NC3CCCC3)ncnc2s1`, the “activity change, negative = inhibition” value was -17.1%.

In the case of `CC(C)(C)c1cc(P(=O)(c2ccccc2)c2ccccc2)ccc1O`, the “activity change, negative = inhibition” value is 14.2%.

For the compound `c1ccc(Cc2cc[n+](Cc3ccccc3)cc2)cc1`, the “activity change, negative = inhibition” value is -10.7%.

`CCOC(=O)CSc1nnc(NC(=O)c2cccc(S(=O)(=O)N3CCCC3)c2)s1`: the Potency is 1 µM (active).

As to `Cc1c(C(=O)OC(C)C)sc(NC(=O)c2cccnc2)c1C#N`, the Potency is 11.2 µM (active).

With `NCCCCC(N)C(=O)O` (centres undefined), the “activity change, negative = inhibition” value is -9.12% [at 46.1 µM].

In the case of `CN(NC(=O)c1ccccc1)c1nc2ccccc2nc1C(F)(F)F`, the “activity change, negative = inhibition” value was -19.7% [at 46.1 µM].

Regarding `CCOc1cc(N2CCOCC2)c(OCC)cc1NC(=O)COc1cccc2cccnc12`, the Potency was 3.55 µM (active).

Consider `Brc1ccc2c(c1)[C@H]1OCC[C@H]1[C@@H](c1cccs1)N2`, for which the “activity change, negative = inhibition” value was -17.7%.

`Oc1ccccc1N1CCN(c2ncnc3sc(-c4ccccc4)cc23)CC1`: the “activity change, negative = inhibition” value was 5.69%.

Take `COc1ccc(C(=O)Nc2ccc(S(=O)(=O)NC(C)C)cc2)cc1`: the “activity change, negative = inhibition” value was -3.78% [at 46.1 µM].

Turning to `CCOC(=O)CSc1nc(C)c(Oc2ccc(Cl)cc2Cl)c(=O)[nH]1`, the “activity change, negative = inhibition” value was -4.52%.

As to `FC(F)(F)c1cccc(NC(=S)Nc2cccc(Cl)c2)c1`, the “activity change, negative = inhibition” value was -6.26% [at 46.1 µM].

Regarding `CC(NC(=S)NNS(=O)(=O)c1ccc(C(C)(C)C)cc1)c1ccccc1` (centres undefined), the “activity change, negative = inhibition” value is -16.9%.

For `Cc1ccc2c(c1)c1ncn(CCC3=CCCCC3)c(=O)c1n2C`, the “activity change, negative = inhibition” value was -3.8% [at 46.1 µM].

On to `Cc1cc(Nc2ccc(Cl)cc2)nc(N2CCOCC2)n1`, for which the “activity change, negative = inhibition” value was -1.57%.

In the case of `NS(=O)(=O)c1ccc(Nc2nc(-c3ccccc3)cs2)cc1`, the Potency was 11.2 µM (active).

For the compound `CCNC(=S)N1CCN(CCN=CC2=C(O)CC(C)(C)CC2=O)CC1`, the “activity change, negative = inhibition” value is -0.873%.

As for `C#CCNc1ccc(C(=O)OCC)cc1`, the “activity change, negative = inhibition” value was -0.897%.

Regarding `CCc1cc2c(N3CCN(c4nnc(CC)s4)CC3)ncnc2s1`, the Potency is 17.8 µM (active).

On to `CN(C)N=Nc1ccc2nc[nH]c2c1`, for which the “activity change, negative = inhibition” value was 9.84%.

Take `CCCCNc1nc2c(c(=O)n(C)c(=O)n2C)n1Cc1cccc(OC)c1`: the Potency is 7.08 µM (active).

For `Cc1cc(Cl)c(S(=O)(=O)NCC2CCCO2)cc1OCC(N)=O` (centres undefined), the “activity change, negative = inhibition” value was -10.1% [at 46.1 µM].

As for `CC(C)(C)c1nnc(NC(=O)C2c3ccccc3Oc3ccccc32)s1`, the “activity change, negative = inhibition” value is -14.3%.

Consider `CSc1nc(-c2ccccc2)nc(C(Cl)Cl)n1`, for which the Potency was 11.2 µM (active).

With `O=C(CC(=O)Nc1ccc(Cl)c(Cl)c1)N/N=C/c1ccc(O)cc1`, the “activity change, negative = inhibition” value was -2.59% [at 46.1 µM].

Take `CCC(=O)N1CCCc2ccccc21`: the “activity change, negative = inhibition” value was -7.24%.

With `Cc1cc(C)cc(OCC(=O)O/N=C(\N)Cc2ccc([N+](=O)[O-])cc2)c1`, the “activity change, negative = inhibition” value is -1.2%.

Take `COC(=O)C1=C(C)Nc2ncnn2C1c1cccnc1` (centres undefined): the “activity change, negative = inhibition” value was -8.05% [at 46.1 µM].

Turning to `COc1cccc(NC(=O)CN(C)S(=O)(=O)c2ccc(C)cc2)c1`, the “activity change, negative = inhibition” value is 28% [at 46.1 µM].

On to `O=C(CNCc1cccs1)Nc1cc(S(=O)(=O)N2CCCC2)ccc1Cl`, for which the “activity change, negative = inhibition” value was 10.3%.

Consider `S=c1[nH]nc(-c2cc(-c3ccsc3)n[nH]2)n1-c1ccccc1`, for which the “activity change, negative = inhibition” value was -11.3%.

Take `N#Cc1c(NC(=O)c2ccc(N3CCOCC3)c([N+](=O)[O-])c2)sc2c1CCCC2`: the Potency is 5.62 µM (active).

In the case of `Clc1ccc2nc(-c3ccccc3)nc(C(Cl)Cl)c2c1`, the Potency was 1.41 µM (active).

As to `Cc1ccc(NS(=O)(=O)c2ccc(N/N=C/c3ccccc3OCC(=O)O)c([N+](=O)[O-])c2)c(C)c1`, the “activity change, negative = inhibition” value is -8.07%.

In the case of `O=C(Nc1nnc(COc2ccccc2)s1)Nc1ccccc1F`, the “activity change, negative = inhibition” value was -6.11%.

As for `COC(=O)c1ccc(CN(c2ccccc2OC)S(=O)(=O)c2cccs2)o1`, the “activity change, negative = inhibition” value was -2.95% [at 46.1 µM].

Consider `O=C(N/N=C/c1ccc2c(c1)OCO2)c1ccc(Cn2cc([N+](=O)[O-])cn2)o1`, for which the “activity change, negative = inhibition” value is 16.5% [at 46.1 µM].

Regarding `CC(=O)NCC(O)c1ccc([N+](=O)[O-])cc1` (centres undefined), the “activity change, negative = inhibition” value was -18.6%.

As for `CCOC(=O)N1CCN(C(=O)C2CCN(c3ncnc4c3sc3cccc(F)c34)CC2)CC1`, the Potency is 10 µM (active).

Take `CN(C)c1ccc(/C=N/N(Cc2ccccc2)c2ccccc2)cc1`: the “activity change, negative = inhibition” value was 0.998% [at 46.1 µM].

With `Cc1cc(=O)[nH]c(S)c1C#N`, the “activity change, negative = inhibition” value was -6.31%.

On to `O=C(Nc1cccc(Cl)c1)Nc1nnc(-c2ccccc2)o1`, for which the “activity change, negative = inhibition” value was 7.19% [at 46.1 µM].

Take `COc1ccc(-c2cc(C(F)(F)F)nc(S(C)(=O)=O)n2)cc1OC`: the Potency was 10 µM (active).

As to `COc1ccc(/C=C/c2nnc(NC(=O)C(C)C)s2)cc1`, the “activity change, negative = inhibition” value is 3.19%.

On to `O=C(Nc1nncs1)c1ccccc1NS(=O)(=O)c1cccs1`, for which the “activity change, negative = inhibition” value was -25.2% [at 46.1 µM].

Turning to `CC(C)=NN1C(=O)c2ccccc2NC1(C)C`, the “activity change, negative = inhibition” value is 8.6%.

In the case of `O=C(O)CC1(CC(=O)Nc2cccc(C(F)(F)F)c2)CCCC1`, the “activity change, negative = inhibition” value is 35.4%.

For the compound `C/C=C/C=N/NC(=O)c1ccncc1`, the “activity change, negative = inhibition” value is 11.7% [at 46.1 µM].

Consider `Cc1cc(Cl)ccc1NNC(=O)c1snnc1C`, for which the “activity change, negative = inhibition” value is 3.92%.

Take `CCOC(=O)c1c(NC(=O)c2ccc(N3CCOCC3)c([N+](=O)[O-])c2)sc(C)c1C`: the “activity change, negative = inhibition” value was -1.54% [at 46.1 µM].

For `Cc1cc(CO)nn1-c1ccc([N+](=O)[O-])cc1`, the “activity change, negative = inhibition” value was 9.64%.

For the compound `O=C(Nc1nc2ccc([N+](=O)[O-])cc2s1)c1ccncc1`, the “activity change, negative = inhibition” value was 16.4%.

Take `O=C1C2C3C=CC(C3)C2C(=O)N1c1ccc(S(=O)(=O)Nc2nccs2)cc1` (centres undefined): the “activity change, negative = inhibition” value is 28.1%.

For the compound `OCC(CO)(CO)NCc1ccc(-c2ccccc2)cc1`, the Potency is 11.2 µM (active).

In the case of `NC(=O)[C@H]1CC2(CC(c3cccc(NC(=O)[C@H]4CCC(=O)N4)c3)=NO2)CN1C(=O)c1ccccc1C(=O)c1ccccc1` (some centres undefined), the “activity change, negative = inhibition” value was -14.4%.

As to `Cc1c(Cl)c([N+](=O)[O-])nn1Cc1ccc(C(=O)N/N=C\c2cc(Cl)ccc2O)o1`, the Potency was 1.58 µM (active).

In the case of `O=c1c2c(ncn1Cc1ccccc1)nc1n2CCC1`, the “activity change, negative = inhibition” value was -20.5% [at 46.1 µM].

Regarding `CC(C)OCCCNc1ncnc2c1[nH]c1ccc(F)cc12`, the Potency is 2.24 µM (active).

On to `CCN(CC)C(=O)c1sc(NC(=O)c2ccco2)c(C#N)c1C`, for which the “activity change, negative = inhibition” value was -5.71% [at 46.1 µM].

On to `O=C(c1c(Cl)cccc1Cl)N1CCN(c2cccc3[nH]ccc23)CC1`, for which the “activity change, negative = inhibition” value is -14%.

Consider `CCN(CC)S(=O)(=O)c1ccc(N(C)CCc2ccc(OC)c(OC)c2)nc1`, for which the “activity change, negative = inhibition” value is -4.47% [at 46.1 µM].

As to `O=C(c1ccc(=O)oc1)N1CCC(C(O)(c2ccccc2)c2ccccc2)CC1`, the “activity change, negative = inhibition” value was -8.46%.

Regarding `Cc1ccc2c(c1)c1ncn(Cc3ccc(F)cc3)c(=O)c1n2C`, the “activity change, negative = inhibition” value was -13.6%.

`Cc1ccc(NC(=O)c2ccc(S(=O)(=O)NCC3CCCO3)cc2)cc1C` (centres undefined): the “activity change, negative = inhibition” value was 0.556%.

In the case of `O=C(CSc1n[nH]c(-c2cccnc2)n1)Nc1ccnc2ccccc12`, the “activity change, negative = inhibition” value is -14.5% [at 46.1 µM].

On to `CC(=O)COc1ccc2c(-c3ccccc3)cc(=O)oc2c1`, for which the “activity change, negative = inhibition” value was 2.72% [at 46.1 µM].
